Where “and” joins values, the source holds several entries; their conditions need not be identical. Equal entries are not always repeated. Structures can show the parent of a compound that is named as a salt. ± gives the standard deviation of the averaged measurements. Over roughly 3,200 compounds, “nuclei count (viability) relative to DMSO” has its median near 99; the lowest 2% begin near 16. This excerpt belongs to a sample that is enriched for the lowest values.
system: U2OS; test: nuclei count (viability) relative to DMSO (% of DMSO); higher = more viable cells; settings: 10 µM; 24 h
Experimental: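 Primary image-based screen in U2OS cells: compounds at 10 uM for 24 h, then a 1 h o-propargyl-puromycin (OPP) pulse, click labelling, and high-throughput microscopy. Mean cytoplasmic OPP intensity and nuclei count were normalised to DMSO wells within each plate (DMSO = 100) and averaged over triplicate plates.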

Compound	nuclei count
CC(C)=CCC/C(C)=C/CC/C(C)=C/CSCC(=O)O [Farnesylthioacetic acid]	97.9
C1COC(NC(C2CC2)C2CC2)=N1 [Rilmenidine hemifumarate]	103
C1COC(NC(C2CC2)C2CC2)=N1 [Rilmenidine]	93.6
CC(C)(C)c1ccc(S(=O)(=O)/C=C/C#N)cc1	43.7
COc1cc([C@@H]2c3cc4c(cc3[C@@H](O[C@@H]3O[C@@H]5CO[C@@H](C)O[C@H]5[C@H](O)[C@H]3O)[C@H]3COC(=O)[C@H]23)OCO4)cc(OC)c1O [Etoposide]	44.3 ± 2
COc1cc([C@@H]2c3cc4c(cc3[C@@H](O[C@@H]3O[C@@H]5CO[C@@H](C)O[C@H]5[C@H](O)[C@H]3O)[C@H]3COC(=O)[C@H]23)OCO4)cc(OC)c1O [Etoposide (VP-16)]	50.9
COc1cc([C@@H]2c3cc4c(cc3[C@@H](O[C@@H]3O[C@@H]5CO[C@@H](c6cccs6)O[C@H]5[C@H](O)[C@H]3O)[C@H]3COC(=O)[C@H]23)OCO4)cc(OC)c1O [Teniposide (Vumon)]	15.5
CC[C@H](CO)Nc1nc(Nc2cccc(-c3ccccn3)c2)c2ncn(C(C)C)c2n1 [(R)-DRF053 dihydrochloride]	76.2
CC(Oc1ccc(O)cc1)(P(=O)(O)O)P(=O)(O)O	105 ± 0.12
CO[C@@H]1[C@H](O)[C@@H](CO)O[C@H]1n1cnc2c(NC3CCCCC3)ncnc21	102
COCC[n+]1c2c(n(Cc3cnccn3)c1C)C(=O)c1ccccc1C2=O	14.1
CC(=O)NNC(=O)N1Cc2ccccc2Oc2ccc(Cl)cc21	94.3
OCc1ccc(O[C@@H]2O[C@H](CO)[C@@H](O)[C@H](O)[C@H]2O)cc1 [Gastrodin (Gastrodine)]	94.5
CCN(CC)CCOc1ccc(Nc2ncc3cc(-c4c(Cl)cccc4Cl)c(=O)n(C)c3n2)cc1	7.54
CCN(CC)CCOc1ccc(Cc2ccccc2)cc1 [DPPE fumarate]	101
CSc1cccc(Nc2ncc3cc(-c4c(Cl)cccc4Cl)c(=O)n(C)c3n2)c1	72.2
Cc1ccc(CC2(O)CCN(CCOc3ccc(O)cc3)CC2)cc1	87.3
COc1ccc(CCC(=O)c2c(O)cc(O[C@@H]3O[C@H](CO)[C@@H](O)[C@H](O)[C@H]3O[C@@H]3O[C@@H](C)[C@H](O)[C@@H](O)[C@H]3O)cc2O)cc1O [Neohesperidin dihydrochalcone (Nhdc)]	98.7
COC(=O)[C@]12CCC(C)(C)C[C@H]1[C@H]1C(=O)C=C3[C@@]4(C)C=C(C#N)C(=O)C(C)(C)[C@@H]4CC[C@@]3(C)[C@]1(C)CC2 [Bardoxolone Methyl]	4.35
C[C@]12CC[C@@H](O)C[C@@H]1CC[C@@H]1[C@@H]2CC[C@]2(C)C=CC[C@@H]12 [3a, 5a-Androstenol]	90.5
Cc1ccc(NC(=O)c2ccc(CN3CC[C@H](N(C)C)C3)c(C(F)(F)F)c2)cc1Nc1nccc(-c2cncnc2)n1 [Bafetinib (INNO-406)]	77.9
Cc1ccc(C(=O)Nc2ccc(CN3CCN(C)CC3)c(C(F)(F)F)c2)cc1C#Cc1cnc2[nH]ncc2c1 [GZD824 Dimesylate]	14.1
Cc1ccc(NC(=O)c2ccc(CN3CCN(C)CC3)cc2)cc1Nc1nccc(-c2cccnc2)n1 [Imatinib]	101
Cc1ccc(C(=O)Nc2ccc(CN3CCN(C)CC3)c(C(F)(F)F)c2)cc1C#Cc1cnc2cccnn12	16.3
Cc1ccc(NC(=O)c2ccc(CN3CCN(C)CC3)cc2)cc1Nc1nccc(-c2cccnc2)n1 [Imatinib mesylate]	93.1 ± 2.5

Compound	nuclei count
Cc1ccc(NC(=O)c2ccc(CN3CCN(C)CC3)cc2)cc1Nc1nc(-c2cccnc2)cs1 [Masitinib (AB1010)]	90.7
Cc1ccc(NC(=O)c2ccc(CN3CCN(C)CC3)cc2)cc1Nc1nccc(-c2cccnc2)n1 [Imatinib Mesylate]	96.8
Cc1ccc(NC(=O)c2ccc(CN3CCN(C)CC3)cc2)cc1Nc1nccc(-c2cccnc2)n1 [Imatinib (STI571)]	99.1
CCNC(=O)Nc1ccc(-c2nc3c(c(N4CCOC[C@@H]4C)n2)CCN(C2COC2)C3)cc1	75.4 ± 5.5
O=C(O)[C@]1(Cc2cccc(Nc3nccs3)n2)CC[C@@H](Oc2cccc(Cl)c2F)CC1	77.7 ± 2.7
CC(C1=C(CCN(C)C)Cc2ccccc21)c1ccccn1 (stereo in doubt) [(S)-(+)-Dimethindene maleate]	101
CCNC(=O)c1cc2c(-c3cc(OCCN4CCCC4)c(Cl)cc3Cl)nc(N)nc2s1	67
NC(=O)N1c2ccccc2CC(O)c2ccccc21 (centres undefined) [Licarbazepine]	104
CCNc1nc(Nc2cc(F)c(C(=O)N3CCOCC3)cc2OC)ncc1C(F)(F)F	96.2
COc1ccc(-n2[nH]c3c4c(ncc3c2=O)CCCCC4)cc1	99.9
O=C(O)c1cc(O)ccc1O [Gentisic acid]	103
COc1ccc2[nH]c(-c3ccccc3)c(CCNC(C)=O)c2c1 [2-Phenylmelatonin]	84.5
N[C@@H](CSC(c1ccccc1)(c1ccccc1)c1ccccc1)C(=O)O [S-Trityl-L-cysteine]	95
CNC(=O)c1nn(C)c2c1C(C)(C)Cc1cnc(Nc3ccc(N4CCN(C)CC4)cc3)nc1-2	54.8 and 36.4
C=CC(=O)Nc1cccc(Nc2nc(Nc3ccc(OCCOC)cc3)ncc2F)c1	34.7
CS(=O)(=O)c1cccc(CNc2nc(Nc3ccc4c(c3)CCC(=O)N4)ncc2C(F)(F)F)c1	45.9 ± 3.2
Cc1cnc(Nc2ccc(N3CCN(C)CC3)cc2)nc1Nc1cccc(S(=O)(=O)NC(C)(C)C)c1	5.44
C=CCn1c(=O)c2cnc(Nc3ccc(N4CCN(C)CC4)cc3)nc2n1-c1cccc(C(C)(C)O)n1	25.1
Cc1cnc(Nc2ccc(OCCN3CCCC3)cc2)nc1Nc1cccc(S(=O)(=O)NC(C)(C)C)c1	7.48 and 5.57
Oc1cc2c(cc1O)[C@@H]1c3ccc(O)c(O)c3OC[C@]1(O)C2 [Hematoxylin (Hydroxybrazilin)]	86
Cc1nn(C)c2nc(NNC(=O)Nc3cc(Cl)nc(Cl)c3)cc(C(C)C)c12	106
COC(=O)C1=C(C)NC(C)=C([N+](=O)[O-])[C@H]1c1ccccc1C(F)(F)F	99.5
O=C(c1ccc(Cl)cc1Cl)n1nnc2ccccc21	83.2
COc1cc(OC)c(/C=C/S(=O)(=O)Cc2ccc(OC)c(NCC(=O)O)c2)c(OC)c1	16.3 ± 1.4
